Experimental data taken from PubChem BioAssay AID1159580 (chemical genetic matrix, 2015).
Out of some 5,500 compounds screened, about 2,000 (36%) were called active. Another 18% or so got no clear call; they are omitted. Cut-off read from the data, not from the text of the source: active = normalized growth mostly below about 0.91 (no sharp cut-off); inconclusive = no clear call, values can overlap the other calls; inactive = mostly above about 0.92. Some of the results follow.

Experiment: chemical genetic growth profiling, strain panel (AID 1159580);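 note: tested at 20 µM; growth read once vehicle control cultures reached saturation at 30 °C; 1 = growth at the plate median or of vehicle wells; lower values mean less growth of the strain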
Conditions: S. cerevisiae deletion strains, growth OD

Measured: normalized growth

CCOC(=O)C1C(c2ccc(Br)cc2)C(C(=O)OCC)C(O)(C(F)(F)F)NC1(O)C(F)(F)F (stereo unspecified)
inactive: locus YAR019C, strain CDC15, stronger effect = lower value 0.999 | locus YBL105C, strain PKC1, stronger effect = lower value 0.991 | locus YBR135W, strain CKS1, stronger effect = lower value 1 | locus YBR136W, strain MEC1, stronger effect = lower value 0.988 | locus YBR160W, strain CDC28, stronger effect = lower value 0.999 | locus YDL017W, strain CDC7, stronger effect = lower value 0.996 | locus YDL028C, strain MPS1, stronger effect = lower value 0.999 | locus YDL101C, strain DUN1, stronger effect = lower value 0.99 | locus YDL108W, strain KIN28, stronger effect = lower value 1 | locus YDL132W, strain cdc53, stronger effect = lower value 0.996 | locus YDL214C, strain PRR2, stronger effect = lower value 0.961 | locus YDR052C, strain DBF4, stronger effect = lower value 0.994 | locus YDR054C, strain cdc34, stronger effect = lower value 0.992 | locus YDR226W, strain ADK1, stronger effect = lower value 0.998 | locus YDR477W, strain SNF1, stronger effect = lower value 0.994 | locus YER123W, strain YCK3, stronger effect = lower value 0.917 | locus YER133W, strain GLC7, stronger effect = lower value 0.969 | locus YFL009W, strain cdc4, stronger effect = lower value 0.998 | locus YFL029C, strain CAK1, stronger effect = lower value 0.994 | locus YFR003C, strain YPI1, stronger effect = lower value 0.995 | locus YFR019W, strain FAB1, stronger effect = lower value 0.878 | locus YFR028C, strain CDC14, stronger effect = lower value 0.995 | locus YGR040W, strain KSS1, stronger effect = lower value 0.99 | locus YGR052W, strain FMP48, stronger effect = lower value 1 | locus YGR092W, strain DBF2, stronger effect = lower value 0.993 | locus YHR030C, strain SLT2, stronger effect = lower value 0.941 | locus YHR079C, strain IRE1, stronger effect = lower value 0.981 | locus YHR082C, strain KSP1, stronger effect = lower value 0.961 | locus YHR205W, strain SCH9, stronger effect = lower value 0.91 | locus YIL147C, strain SLN1, stronger effect = lower value 0.999 | locus YJL095W, strain BCK1, stronger effect = lower value 0.97 | locus YJL128C, strain PBS2, stronger effect = lower value 0.967 | locus YJL157C, strain FAR1, stronger effect = lower value 0.975 | locus YJR016C, strain ILV3, stronger effect = lower value 0.997 | locus YJR066W, strain TOR1 (second series), stronger effect = lower value 0.943 | locus YJR066W, strain TOR1, stronger effect = lower value 0.911 | locus YKL048C, strain ELM1, stronger effect = lower value 0.986 | locus YKL067W, strain YNK1, stronger effect = lower value 0.974 | locus YKL101W, strain HSL1, stronger effect = lower value 1 | locus YKL193C, strain SDS22, stronger effect = lower value 0.998 | locus YKL203C, strain TOR2, stronger effect = lower value 1.03 | locus YLR113W, strain HOG1, stronger effect = lower value 0.91 | locus YLR133W, strain CKI1, stronger effect = lower value 0.97 | locus YLR403W, strain SFP1, stronger effect = lower value 0.966 | locus YML070W, strain DAK1, stronger effect = lower value 0.956 | locus YMR001C, strain CDC5, stronger effect = lower value 0.987 | locus YMR205C, strain PFK2 (second series), stronger effect = lower value 0.988 | locus YMR277W, strain FCP1, stronger effect = lower value 0.996 | locus YNL006W, strain LST8, stronger effect = lower value 0.999 | locus YNL020C, strain ARK1, stronger effect = lower value 0.99 | locus YNL161W, strain CBK1, stronger effect = lower value 0.999 | locus YNL183C, strain NPR1, stronger effect = lower value 0.942 | locus YNL207W, strain RIO2, stronger effect = lower value 0.996 | locus YNL222W, strain SSU72, stronger effect = lower value 0.999 | locus YNL307C, strain MCK1 (second series), stronger effect = lower value 0.969 | locus YOL078W, strain AVO1, stronger effect = lower value 1 | locus YOL136C, strain PFK27, stronger effect = lower value 0.947 | locus YOR061W, strain CKA2, stronger effect = lower value 0.995 | locus YOR119C, strain RIO1, stronger effect = lower value 1.01 | locus YOR231W, strain MKK1, stronger effect = lower value 0.984 | locus YOR329C, strain SCD5, stronger effect = lower value 0.995 | locus YPL031C, strain PHO85, stronger effect = lower value 0.999 | locus YPL153C, strain RAD53, stronger effect = lower value 0.989 | locus YPL204W, strain HRR25, stronger effect = lower value 0.985 | locus YPL209C, strain IPL1, stronger effect = lower value 0.996 | locus YPL256C, strain CLN2, stronger effect = lower value 0.9 | locus YPR025C, strain CCL1, stronger effect = lower value 0.997 | locus YPR106W, strain ISR1, stronger effect = lower value 0.99 | locus YPR111W, strain DBF20, stronger effect = lower value 0.99 | strain NNK1, stronger effect = lower value 0.992 | strain TSCII, stronger effect = lower value 0.998
